“And” between values parts separate entries of the source, which are not always exact repeats. Identical values can stand only once. The panel holds about 79,000 compounds, 15% with a hit somewhere; the sample as a whole holds those more often. Rule as the data show it: active = growth inhibition above about 70%; inactive = the rest.
Tests used:
[1] = NCI Yeast Anticancer Drug Screen. Data for the rad50 strain (AID 155);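 also: 0% = growth of vehicle-only cultures of the same strain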; settings: S. cerevisiae rad50 strain growth inhibition; at 50.0 µM; active compounds read high
Method in brief: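 Relative growth inhibition (compound vs vehicle) was measured in yeast with a defined repair-gene alteration.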

[2] = NCI Yeast Anticancer Drug Screen. Data for the mec2-1 strain (AID 157); settings: S. cerevisiae mec2-1 strain, at 50.0 µM, active compounds read high
Method in brief: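 mec2-1 yeast strain, carrying an alteration in DNA damage repair or cell cycle control, was exposed to compounds; growth inhibition was measured relative to vehicle-treated controls.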

[3] = NCI Yeast Anticancer Drug Screen. Data for the sgs1 mgt1 strain (AID 161);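 also: 0% = growth of cultures given vehicle only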; settings: S. cerevisiae sgs1 mgt1 strain, at 50.0 µM, active compounds read high
Method in brief: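 Compounds are added to genetically altered yeast, and growth is compared with cultures given vehicle alone to give percent inhibition.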

[4] = NCI Yeast Anticancer Drug Screen. Data for the cln2 rad14 strain (AID 165);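 also: 0% = growth equal to vehicle treated cultures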; settings: S. cerevisiae cln2 rad14 strain, at 50.0 µM, active compounds read high
Method in brief: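 Yeast carrying cln2 and rad14 alterations (cell cycle control and DNA damage repair) were exposed to compounds. Growth inhibition was measured against vehicle-treated controls.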

[5] = NCI Yeast Anticancer Drug Screen. Data for the bub3 strain (AID 167); settings: S. cerevisiae bub3 mutant strain, at 50.0 µM, active compounds read high
Method in brief: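 Screening used yeast with an engineered genetic alteration affecting cell cycle control. Compound-exposed cultures were compared with vehicle cultures, and reduced growth was taken as inhibition.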

[6] = NCI Yeast Anticancer Drug Screen. Data for the mlh1 rad18 strain (AID 175); settings: S. cerevisiae mlh1 rad18 strain growth inhibition; at 50.0 µM; active compounds read high
Method in brief: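 Growth inhibition of the yeast strain was measured after compound exposure and expressed relative to vehicle-treated controls. The strain carries defined defects in DNA damage repair.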

Measured: growth inhibition

CP(O)(=S)C1CCCCC1 (centres undefined) (tested in a mixture with another compound)
inactive: [1] 26.8% | [2] 1.1% | [3] -4.85% | [4] 5.3% | [5] 18.7% | [6] 13.8%

C[N+](C)=c1nc(N2CCc3ccccc3C2)ss1
inactive: [1] 27% | [2] 37% | [3] 26.4% | [4] -19.4% | [5] 12.1% | [6] 47.7%

O=C1CC2(CCNCC2)C(=O)N1N1CCOCC1
inactive: [1] 19.6% | [2] -0.15% | [3] 5.4% | [4] 7.55% | [5] 2.6% | [6] 6%

CC(C)CC(=O)[O-].CC(C)CC(=O)[O-].N.N.N.N.[Co+3].[O-][Cl+3]([O-])([O-])[O-]
inactive: [1] -0.8% and -12.4% | [2] 9.7% and 11.6% | [3] -28.9% and -24.1% | [4] 10.3% and 1.35% | [5] 15.8% and -0.6% | [6] -14.5% and 2.55%

CCC(C(=O)NC1CN2CCC1CC2)c1ccccc1 (centres undefined)
inactive: [1] -6.25% | [2] -23.3% | [3] -27.4% | [4] -3.15% | [5] -2.6% | [6] -13.2%

NC(Cc1ccccc1)c1ccccc1 (centres undefined)
inactive: [1] 3.15% and -1.6% | [2] -7.3% and -0.95% | [3] 0.3% and -16.8% | [4] -36% and -23.1% | [5] 5.35% and 1.75% | [6] 14.8% and -0.1%

CC(C)=CC1C(C(=O)OCCOc2ccccc2)C1(C)C (centres undefined)
inactive: [1] -0.75% | [2] -6.5% | [3] 10.2% | [4] -26.6% | [5] -13.6% | [6] -2.05%

CC(C)C(NC(=O)CCl)C(=O)O (centres undefined)
inactive: [1] -9.2% | [2] -0.2% | [3] 5.75% | [4] -11.4% | [5] -2.55% | [6] 0.3%

CC1=CC(=O)C=CC1=O
inactive: [1] 39.1% | [2] 52.3% | [3] 28.9% | [4] 12.4% | [5] 11.3% | [6] 55.4%
